Shown are actives, neighbours in structure and some others; about 2% of the full set was active somewhere.
Mcl1 Noxa PPI: disrupts binding of human Mcl-1 to Noxa peptide | Q07820 | TR-FRET Mcl-1/Noxa peptide binding, 2 h | inhibition, % at 21.7 µM | actives 1.5% (n = 220,000) | AID 1022;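 active means compounds that cut the protein-peptide binding signal by more than 50% relative to plate controls in a single-dose test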;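 further: His-tagged Mcl-1 with rhodamine Noxa BH3 peptide and terbium anti-His antibody; 0% = Mcl-1 plus Noxa peptide wells and 100% = peptide-only wells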
Target sequence (Q07820 whole entry, looked up): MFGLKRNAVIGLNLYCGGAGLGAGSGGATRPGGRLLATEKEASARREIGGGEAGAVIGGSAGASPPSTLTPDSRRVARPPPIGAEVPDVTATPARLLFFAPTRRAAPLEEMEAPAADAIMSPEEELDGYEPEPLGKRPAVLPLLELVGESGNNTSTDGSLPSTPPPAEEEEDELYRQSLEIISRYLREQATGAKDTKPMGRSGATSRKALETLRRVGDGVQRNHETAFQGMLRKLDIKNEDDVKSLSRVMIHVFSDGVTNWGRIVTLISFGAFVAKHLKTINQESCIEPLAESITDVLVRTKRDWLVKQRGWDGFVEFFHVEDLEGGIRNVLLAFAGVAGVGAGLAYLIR
Mcl1 Bid PPI: disrupts binding of human Mcl-1 to Bid peptide; Q07820; TR-FRET Mcl-1/Bid-Dy647 peptide binding, 1536-well; inhibition, % at 21.7 µM; actives 0.97% (n = 220,000); AID 1021;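 active means compounds that cut the binding signal by more than half at the single screening dose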;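 further: His-tagged Mcl-1 with europium anti-His antibody binding Bid BH3 peptide; 0% = Mcl-1 plus peptide wells and 100% = peptide-only wells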
Mcl-1 Bim block: inhibitors of Bim-Mcl-1 interaction, human; inhibition, % at 10 µM; AID 1009; actives 0.1% (n = 190,000); Bead-based flow cytometry, Bim peptide-Mcl-1 binding; in the data active means inhibition above about 40%;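 further: 0% = no compound tracer wells and 100% = peptide blocker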
MCL1 BIM primary: MCL1-BIM-BH3 interaction inhibition (human) | Q07820 | GST-MCL1 / FITC-Bim-BH3 fluorescence polarization | inhibition, % at 10.9 µM | actives 0.68% (n = 320,000) | AID 2057;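 active means inhibition above the mean inhibition of all tested compounds plus 3 SD, set per campaign, cut at about 40% in these data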;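 further: 0% = DMSO wells and 100% = unlabeled Bim-BH3 peptide control; higher means more loss of mP so more displacement of Bim peptide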
* = called active by the depositor; / = not tested or not shown.

SMILES | Mcl1 Noxa PPI | Mcl1 Bid PPI | Mcl-1 Bim block | MCL1 BIM primary
CN(CCCNC(=O)CCc1cn(C)c2ccccc12)C1CCCCC1 | / | / | / | -9
COc1cccc(N2[C@@H](CC(C)=O)c3cc(C(F)(F)F)ccc3S2(=O)=O)c1 | / | / | / | -2
CN(C)c1ccc(NC(=O)COC(=O)Cn2nnc3ccccc32)cc1 | 71* | -25 | -5 | 4
CSc1nnc2ccc(-c3cccs3)nn12 | 3 | -5 | 42* | -5
CCOc1ccc(NC(=O)CC2C(=O)N(c3ccccc3)C(=S)N2Cc2ccccn2)cc1 (stereo unspecified) | 8 | -12 | -1 | -2
CCC1(C)Cc2c(sc3[nH]c(=S)[nH]c(=S)c23)CO1 (stereo unspecified) | / | / | / | 12
Cc1c(NC(=O)c2ccc(S(=O)(=O)N(C)c3ccccc3)cc2)c(=O)n(-c2ccccc2)n1C | -2 | -15 | 0 | 7
COc1cccc(-c2nc(N3CCN(C)CC3)c3ccccc3n2)c1O | 68* | -54 | / | 4
COc1ccc2c(c1)c1ccc3c(c1n2C)C(=O)C=CC3=O | 102* | 33 | / | /
O=c1c(O[C@@H]2O[C@H](CO)[C@H](O)[C@H](O)[C@H]2O)c(-c2ccc(O)c(O)c2)oc2cc(O)cc(O)c12 | 29 | -9 | 0 | /
CC(=O)Nc1ccc(N2CCN(C(=O)c3cccs3)CC2)cc1 | 9 | -19 | -3 | 10
COc1ccc(CCNc2nc(-c3cccnc3)cs2)cc1OC | 11 | 90* | -5 | 4
Oc1cc2ccccc2cc1-c1n[nH]c(=S)o1 | 50 | 57* | 10 | 1
Cc1ccc(-c2cc(C(=O)N3CC(C)CC(C)C3)c3ccccc3n2)o1 (stereo unspecified) | / | / | / | 24
OC(CNC1CCCC1)COc1ccc(-c2ccccc2)cc1 (stereo unspecified) | 11 | -6 | 0 | 1
O=C(Cc1ccc(Cl)cc1)NC1CCCCCC1 | / | / | / | 7
COc1cc(/C=C(\C#N)c2ccccn2)ccc1OCC(=O)Nc1ccc(Br)cc1 | 12 | 26 | -5 | -3
COc1ccc(C)cc1N1CC(C(=O)Nc2ccccc2C(=O)NC2CC2)CC1=O (stereo unspecified) | / | / | / | -16
N#Cc1ccsc1NC(=O)CN1CCN(c2ccc(O)cc2)CC1 | 72* | -30 | -6 | 7
O=C(Nc1cnn(C23CC4CC(CC(C4)C2)C3)c1)c1cnn2c(C(F)(F)F)cc(-c3ccco3)nc12 | 31 | 79* | 0 | -2
CCCC1c2ccc(C)n2CCN1C(=O)Nc1ccc(F)cc1 (stereo unspecified) | -2 | -27 | -8 | 37
C=CCN1C(=O)/C(=C2/C(=O)N(CC(=O)O)c3ccccc32)S/C1=N/c1nccs1 | 89* | -38 | 1 | /
COc1cc(-c2nnc(SCC(=O)NC3CCCC3)n2C)cc(OC)c1O | / | / | / | -1
CC(C)[n+]1ccn(C2=C([O-])c3ccccc3C(=O)/C2=N\S(=O)(=O)c2ccccc2)c1 | -1 | 84* | / | 5
Cc1ccc2[nH]c(O)c(N=NC(=O)c3ccc(NS(=O)(=O)c4cccs4)cc3)c2c1 | 71* | 11 | / | 19
SMILES | Mcl1 Noxa PPI | Mcl1 Bid PPI | Mcl-1 Bim block | MCL1 BIM primary
Cc1ccc(C(=O)N2C(CC(=O)Nc3ccc(Cl)cc3)C(=O)NC3CCCCC32)cc1 (stereo unspecified) | 10 | -12 | 0 | -2
Oc1ccc(N2CCN(c3nc(-c4cccs4)nc4ccccc34)CC2)cc1 | 94* | -42 | / | 44*
COc1cccc(N2CCN(C(=O)C3CCN(S(=O)(=O)c4ccc5c(c4)CC(C)N5C(C)=O)CC3)CC2)c1 (stereo unspecified) | / | / | / | -4
O=C(c1ccc2c(c1)OCO2)[C@@H]1[C@@H]2C(=O)N(C3CCCCC3)C(=O)[C@@H]2C2c3ccccc3C=CN21 (stereo partly specified) | -3 | -13 | 0 | /
CCOc1ccc(C2C3=C(Nc4nc(N)[nH]c(=O)c42)c2ccccc2C3=O)cc1 (stereo unspecified) | 76* | 52* | -7 | -1
O=C(/C=C/c1ccco1)Nc1ccc(N2CCCC2)cc1 | 64* | -61 | -2 | 8
Cc1cccc(-c2n[nH]c(=S)n2/N=C/c2ccc(C)s2)c1 | 69* | -33 | 4 | -16
COc1ccccc1NC(=O)c1cn(C)c(=O)c2cc(OC)c(OC)cc12 | 8 | 84* | -6 | 0
CC(=O)Nc1ccc(-n2cc(-c3ccccc3)[nH]c2=S)cc1 | 53* | -31 | -7 | 6
COC(=O)CCC(=O)OC1(C)C(=O)C2=CN(Cc3ccco3)C(c3ccc(OC)cc3)=CC2=C(Br)C1=O (stereo unspecified) | / | / | / | 49*
Cn1c(=S)[nH]c2scc(-c3cccs3)c2c1=O | 64* | -47 | 0 | /
O=C(/C=C/c1ccco1)NC(=S)Nc1cccc(-c2nc3ccccc3o2)c1 | / | 65* | 0 | -2
Cn1c(SCC(=O)Nc2ccc3nc(SCC(=O)N4CCCC4)sc3c2)nnc1-c1ccccc1 | 97* | 35 | -8 | 29
O=C(N/C=C/c1ccco1)NCc1ccccc1 | 64* | -65 | 0 | 19
COc1cc(C2NC(=O)NC(C)=C2C(=O)OCC2CCCCC2)ccc1O (stereo unspecified) | / | / | / | 4
CN(C)c1ccc(NC(=O)Cn2ncn3c(cc4ccccc43)c2=O)cc1 | 76* | -49 | 0 | 2
CS(=O)(=O)c1ccc(NC(=O)CCN2C(=O)C3CC=CCC3C2=O)cc1 (stereo unspecified) | / | / | / | -18
Cc1occc1C(=O)N=Nc1c(O)[nH]c2ccc(Br)cc12 | 51* | 36 | 16 | 9
COc1ccc(Cn2cc3c(-c4ccc(F)cc4)nnc-3c3cc(OC)c(OC)cc32)cc1 | 30 | -41 | 3 | 36
Cn1ncc(Cl)c1C(=O)NC1CCCC1 | / | / | / | 0
CCNc1ccc(Br)cc(C(=O)/C=C/c2ccccc2Cl)c1=O | / | / | / | -14
Cc1nc2sc(C(c3cccs3)N3CCOCC3)c(O)n2n1 (stereo unspecified) | 30 | 76* | -1 | 1
COc1cccc(C2=Nc3cccc4cccc(c34)N2)c1 | 57* | 10 | -5 | 19
COC(=O)c1ccc(C2Nc3ccc(/C(C)=N/NC(=O)C(OC)c4ccccc4)cc3C3C=CCC32)cc1 (stereo unspecified) | / | / | 13 | 61*
Cc1ccc(S(=O)(=O)NC(=O)c2ccccc2C)cc1 | / | / | / | 4
CCOC(=O)CCCNC(=O)CCNC(=O)c1ccc(OCC)cc1 | 66* | -12 | -1 | 9
NC(=S)N/N=C/c1coc2c(ccc3ccccc32)c1=O | -2 | 76* | -4 | 5
CC1=C(C(=O)Nc2cccc(C(=O)NCc3ccccc3C)c2)SCCO1 | / | / | / | 1
CCc1ccc(NS(=O)(=O)c2ccc3[nH]cc(C(=O)NCC4CCCO4)c(=O)c3c2)cc1 (stereo unspecified) | 16 | 54* | -4 | 4
Clc1cccc(/C=N/Nc2nc(Cl)nc3ccccc23)c1 | 87* | -32 | 0 | 7

Screening data: PubChem, several laboratories
